Measurements as given in PubChem BioAssay AID1851 (National Center for Advancing Translational Sciences (NCATS), 2009).
Several values for one entry are separate records, joined by “and”; a condition that tells them apart may be missing. Equal entries are not always repeated. Screen size: about 16,000 compounds; about 4,000 (25%) were called active. About 26% were inconclusive and are not listed. Calls follow the shape of the dose curve; as a rule, active = well fitted curve in the direction sought with a large enough effect; inconclusive = small, poorly fitted or top-dose-only effect, or effect the other way; inactive = no such curve, though single readings can be large or run the other way. Not all results are given here. More than one record can exist for a structure, and the calls need not agree.

molecular target: Cytochrome P450 2C9 (Homo sapiens) (UniProt P11712); experiment: Cytochrome panel assay with activity outcomes; settings: recombinant CYP, pro-luciferin dealkylation, luminescence, p450-cyp2c9; series mostly up to 57.1 µM; activity, negative = inhibition: at the top concentration
Sequence (P11712 whole entry, looked up): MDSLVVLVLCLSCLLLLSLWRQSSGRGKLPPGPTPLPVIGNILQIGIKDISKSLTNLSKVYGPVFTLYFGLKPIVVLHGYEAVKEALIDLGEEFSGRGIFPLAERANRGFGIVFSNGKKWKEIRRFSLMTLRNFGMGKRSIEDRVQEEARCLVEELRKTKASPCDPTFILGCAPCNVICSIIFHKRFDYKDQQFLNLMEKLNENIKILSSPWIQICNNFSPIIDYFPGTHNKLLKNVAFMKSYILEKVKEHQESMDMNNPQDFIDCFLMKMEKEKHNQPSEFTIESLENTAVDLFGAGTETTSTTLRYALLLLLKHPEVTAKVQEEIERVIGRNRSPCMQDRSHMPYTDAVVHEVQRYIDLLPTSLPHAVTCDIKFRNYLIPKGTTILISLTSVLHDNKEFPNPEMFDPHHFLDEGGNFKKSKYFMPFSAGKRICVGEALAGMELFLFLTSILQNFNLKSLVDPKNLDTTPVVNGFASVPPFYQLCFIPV
% is scaled to controls: 0 for no effect and ±100 for the full control effect.

AC50, inactive and 7.94 µM (active):
Clc1cccc(Cl)c1NC1=NCCN1

AC50, active:
CCn1c(SCc2ccc(C#N)cc2)nnc1-c1ccc(S(=O)(=O)N2CCCCC2)cc1 4.47 µM
COCCn1c(=O)c(-c2cc(F)cc(F)c2)nc2cnc(N3CCNCC3)nc21 1.26 µM
CCCCCCCOC1(c2ccccc2)OC(=O)c2ccccc21 (stereo unspecified) 8.91 µM
Cc1cc(Br)ccc1NC(=O)CCSc1ccccc1 8.91 µM
CCOc1ccc(-n2c(C)nc3cc(C(=O)NCc4ccco4)ccc32)cc1 17.8 µM
OCCNc1nc(NCCC2=CCCCC2)nc(N2CCOCC2)n1 14.1 µM
c1ccc(-c2ccc(N3CCCC4(CCNCC4)C3)cc2)cc1 25.1 µM
CCCCOc1ccc(C(=O)N/C(=C\c2ccc(OC)cc2)C(=O)OCc2ccco2)cc1 2.82 µM
O=C(CSCc1ccccc1Cl)NN1C(=O)c2ccccc2C1=O 3.98 µM
CC(C)c1ccc(OCc2ccc(C(=O)N3CCN(c4ccccn4)CC3)cc2)cc1 3.16 µM
COc1ccc(-c2cc(C(F)(F)F)nc(N3CCOCC3)n2)cc1OC 3.98 µM
COc1ccc2c(c1OC)C(=O)OC2[C@H]1c2c(cc3c(c2OC)OCO3)CCN1C (stereo partly specified) 5.01 µM and 2.51 µM
Cc1cc2c(nc1C)CCCN2C[C@H](O)CN1CCCc2nc(-c3ccc(Br)cc3)ccc21 2.51 µM
CCOC(=O)Cc1csc(NS(=O)(=O)c2ccccc2)n1 5.01 µM
CCC(Sc1nc(C)cc(=O)[nH]1)C(=O)Nc1nc2c(s1)CCCC2 (stereo unspecified) 7.94 µM
N=C(N)SCc1nc(-c2ccc(Cl)cc2)no1 3.98 µM
CC(Sc1ccc2c(c1)OCCO2)C(=O)Nc1ncc(Cl)cc1Cl (stereo unspecified) 3.98 µM
O=C(O)Cc1sc(-c2ccc(Cl)cc2)nc1-c1ccccc1 2 µM
O=[N+]([O-])c1ccc(N2CCCCC2)c(Cl)c1N1CCCCC1 2.24 µM
O=C(Nc1cnn(Cc2ccc(Cl)cc2Cl)c1)c1cc(-c2cccs2)on1 8.91 µM
O=C(Nc1ccccc1)/C(=C\c1ccncc1)NC(=O)c1ccccc1 0.2 µM
O=C(CSc1ccc(Cl)cc1)Nc1cccc(-c2nc3ncccc3o2)c1 3.16 µM
COc1ncc2nc(CCc3ccccc3)c(=O)n(C3CC3)c2n1 15.8 µM
O=S(=O)(c1ccc(F)cc1)N1CC2CCCN2c2ccc(C(F)(F)F)cc21 (stereo unspecified) 10 µM
COC(=O)N1CCC2(CCCN(Cc3ccc(C#N)cc3)C2)CC1 12.6 µM
CC(C)CN(Cc1c(O)ccc2c3c(c(=O)oc12)CCC3)CC(C)C 28.2 µM
O=C(Nc1cccc(C(F)(F)F)c1)c1n[nH]c(Cn2cncn2)n1 4.47 µM
COc1ccc(-c2nc3cnc(N4CCNCC4)nc3n(C3CC3)c2=O)cc1 7.94 µM
N=C(N)SCc1nc2ccccc2c(=O)n1-c1ccccc1Cl 3.16 µM
Cc1ccccc1OCC(=O)Nc1ccc(N2CCN(C(=O)C(C)C)CC2)c(Cl)c1 3.98 µM
Cc1nnc(-c2cccc(Br)c2)c2cn(-c3ccccc3Cl)nc12 2.82 µM
COC(=O)c1[nH]c2cc(OC)ccc2c1NC(=O)c1ccc2c(c1)OCO2 3.55 µM
Cc1cc(NC(=O)Nc2ccc(N(C)C)cc2)c2cc(F)cc(F)c2n1 6.31 µM
Cc1cc(-c2cc(-c3ccc(Cl)cc3)nc(N)c2C#N)co1 11.2 µM
CC(C)c1ccc(N2C(=O)CC(Sc3nc4ccccc4o3)C2=O)cc1 (stereo unspecified) 2.24 µM
COCCN=C1Sc2nc3c(C)cccc3cc2CN1Cc1ccco1 4.47 µM
CC(C)OCCCN1CN(S(=O)(=O)c2cccc(Cl)c2)c2nc3ccccc3nc21 2.82 µM

AC50, inactive:
O=c1cnc2cnc(OCc3ccccc3)nc2n1Cc1ccc(F)cc1
NC/C=C\C(=O)O
COc1ccc(NC(=O)N2CC[C@@]3(CCCN(C(=O)c4cnccn4)C3)C2)cc1

activity, negative = inhibition, inactive:
N#Cc1cccc(NC(=O)N2CCC3(CC2)CCN(C(=O)c2ccco2)CC3)c1 -22.8%
FC(F)(F)c1ccccc1-n1ccnc1 -3.84%
COc1ncc2ncc(=O)n(Cc3ccc(F)cc3)c2n1 -8.06%
O=C1[C@H]2[C@H]3[C@H](O)[C@H](O)C/C(=N/OCc4ccccc4)[C@H]3CC[C@@H]2C(=O)N1Cc1ccc2c(c1)OCO2 -16.6% [at 11.4 µM]
CC(=O)N1CCC2(CCCN(c3ccccc3)C2)CC1 -26%
Cc1ccc(-n2cnc(=O)c3cccnc32)cc1 -11.7%
COc1ccccc1CNc1ncncc1-c1cccnc1 -1.61% [at 2.29 µM]
O=C(O)CCCSc1nc2ccccc2s1 -7.61% [at 11.4 µM]
O=C(O)c1cc2ccccc2c(Cc2cc3ccccc3c(C(=O)O)c2O)c1O (tested in a mixture with another compound) -15.8% [at 25.6 µM]
CCS(=O)(=O)NCCc1cc2ccc(C)cc2[nH]c1=O -10%
O=C(N/N=C/C=C/c1ccccc1)c1cc2c(ccc3ccccc32)o1 -29.8%
O=C1[C@H]2[C@H]3[C@H](O)[C@H](O)C/C(=N/OC[C@@H](O)COCc4ccco4)[C@H]3CC[C@@H]2C(=O)N1C1CCCCC1 23.1% [at 11.4 µM]
O=C(c1cccc(F)c1)N1CCC2(CC1)CCN(c1cccc(-c3ccccc3)c1)CC2 -3.94%
CN(C)CCCN1c2ccc(O)cc2Sc2ccc(Cl)cc21 -1.91% [at 11.4 µM]
Cc1[nH]c2c(C)ccc(C)c2c1CC(=O)O -16.5% [at 11.4 µM]
O=C(c1cccc(F)c1)N1CCC2(CCCN(Cc3cc(C(F)(F)F)cc(C(F)(F)F)c3)C2)CC1 -18.9%
CO[C@H]1COC(=O)C/C=C\[C@@H](C)[C@H](OC)COC(=O)CCC[C@@H]1C 9.38% [at 11.4 µM]
O=C(O)c1c(-c2c3ccc(=O)cc-3oc3cc(O)ccc23)cc2ccccc2c1-c1ccccc1 13% [at 11.4 µM]
O=C(NCc1ccc2c(c1)OCO2)C1CC(=O)N(C2CCCC2)C1 (stereo unspecified) -25%
O=C(O)C[C@H](Cc1ccc2c(c1)OCO2)C(=O)O -23.6% [at 11.4 µM]
O=S(=O)(O)c1ccc2c(N=Nc3cccc4ccccc34)c(O)c(S(=O)(=O)O)cc2c1 -3.82% [at 11.4 µM]
Nc1ccccc1CCCC(=O)O 1.29% [at 11.4 µM]
COc1ccccc1-c1nccc(NC2CCNCC2)n1 3.9% [at 2.29 µM]
CCOc1ccccc1CNCCN1CCOCC1 6.96%
Cc1cnc(CNc2cc(-c3ccccc3Cl)ncn2)cn1 8.89% [at 2.29 µM]
COc1ccc(C(C)=O)c(OC(=O)c2ccco2)c1 -23.6%
O=C(CSc1nc2ccccc2c2ccccc12)c1ccccc1 -1.33% [at 11.4 µM]
Cc1ccccc1S(=O)(=O)O[C@@H]1NS(=O)(=O)c2ccccc21 20.8% [at 11.4 µM]
Fc1ccc(Nc2ncncc2-c2ccccc2C(F)(F)F)cc1 -4.04% [at 2.29 µM]
CCn1cc(-c2nnnn2-c2ccc(Cl)cc2)c(=O)c2ccccc21 -21.4%
O=C(c1cccc(F)c1)N1CCC2(CC1)CN(c1ccc(-c3ccccc3)cc1)C2 -14%
Cn1c(=O)c2[nH]c(CCCCc3nc4c([nH]3)c(=O)n(C)c(=S)n4C)nc2n(C)c1=S -2.51% [at 11.4 µM]
CCCN[C@@H](C)C(=O)Nc1c(C)csc1C(=O)OC -10.3% [at 25.6 µM]
O=C(O)[C@@H]1[C@@H]2C[C@@H]3[C@@H](OC(=O)[C@@H]31)[C@H]2Br -8.47% [at 11.4 µM]
Cn1ccnc1C[C@@](C)(O)c1ccccc1 4.93% [at 11.4 µM]
CCn1c(SCC(=O)N/N=C/C=C\c2ccccc2[N+](=O)[O-])nnc1-c1ccccc1 19.5%
CCNc1ncc2nc(-c3ccc(Cl)cc3)c(=O)n(Cc3ccc(F)cc3)c2n1 16.8%
COCCNc1ncnc2ccc(-c3ccccc3OC)cc12 16.9% [at 2.29 µM]
CN(Cc1ccco1)c1cc(-c2cccc(NS(C)(=O)=O)c2)ncn1 -0.0487% [at 2.29 µM]
CCn1c(=O)[nH]c2cc(Cl)c(Cl)cc21 7.2%
CCOc1cc(NC(=O)c2ccccc2[N+](=O)[O-])c(OCC)cc1NC(=O)CC(C)C 14.7%
O=c1nc(-c2ccccc2)cn[nH]1 16.6%
O=C1/C(=N\O)Cc2ccccc21 -18.6%
CS(=O)(=O)N1CCC[C@@]2(CCN(c3ncccn3)C2)C1 8.97%
Cn1c(=O)c2[nH]c(-c3ccccc3)nc2n(C)c1=O -14.3%
CCCn1nc(Oc2nc(NCC)nc(NCC)n2)ccc1=O -26.2%
Cc1cccc(Nc2cc(Cl)nc(SCC(=O)O)n2)c1C -23.8%
CCN(C(=O)Cn1c(=O)oc2ccccc21)c1cccc(C(F)(F)F)c1 11.8%
CCN1C(=O)[C@H]2[C@H]3[C@H](O)[C@H](O)C/C(=N/OC[C@@H](O)[C@H]4O[C@H]5OC(C)(C)O[C@H]5[C@@H]4O)[C@@H]3CC[C@@H]2C1=O 11.9% [at 11.4 µM]
CSc1nc2c(c(C(F)(F)F)n1)CC(C)CC2 (stereo unspecified) 14.4%
COc1ccc2nc(NC(=O)C3CCN(S(=O)(=O)c4cccc5nsnc45)CC3)sc2c1 -16.2%
CCC(CC)C(=O)NCCN1CCN(C(=O)C(CC)CC)CC1 -25.1%
COc1ncc2ncc(=O)n(Cc3cccs3)c2n1 -14.3%
CCCCCCCCCCCCCCCCCCc1ccc(C(=O)/C=C\C(=O)O)cc1 -7.99%
COc1ccc(CCNC(=O)C2CCN(S(=O)(=O)c3cccc4nsnc34)CC2)cc1OC -28.5%
